Compound activity (PubChem)
Sampled rows, rich in hits. Any-hit rate of the full collection: about 21%.
SARS PLP yeast – blocks SARS-CoV papain-like protease in a yeast assay; S. cerevisiae expressing SARS-CoV PLpro, growth rescue; Potency, µM (series often up to 32.9 µM), inactives show at the highest dose activity, positive = growth rescue, most hits filed as activators; 330,000 tested, 0.19% active; AID 485353; calls by dose curve; note: potency is the fitted concentration of half-maximal effect; 0% is about no effect; nearly all actives have a fitted effect of over 55% in size
CHX counter – affects cycloheximide protein synthesis inhibition readout, counter-screen | cell reporter, cycloheximide protein synthesis inhibition counterscreen | AID 2314 | 300,000 tested, 12% active | max response, %; in the data active = max response mostly above about 13%, no sharp cut-off; inactive = mostly below about 14%; note: read at 38.3 µM for the half of the compounds with a filed dose; 0% is about no effect
Pf growth 48h – inhibits P. falciparum growth in the first generation, 48 h; P. falciparum luciferase growth in erythrocytes, 48 h; Potency, µM (top dose mostly 28.7 µM), inactives show top-dose activity change, negative = inhibition, hits mostly inhibitors; 310,000 tested, 5.9% active; note: potency is the fitted concentration of half-maximal effect; % is set by controls: 0 for no effect and ±100 for the full control effect
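Growth was read as firefly luciferase luminescence after a 48 h, 37 C, 5% CO2 exposure of compounds to reporter-bearing P. falciparum cultures (0.1% parasitemia, 2% hematocrit final) in Albumax-supplemented RPMI 1640.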
Pf growth 96h – inhibits malaria parasite growth, 96 h; P. falciparum luciferase reporter growth, 96 h; Potency, µM (titrated, usually from 28.7 µM), without a hit: at the highest dose activity change, negative = inhibition, actives largely listed as inhibitors; 320,000 tested, 6.9% active; AID 504834; note: potency is the fitted concentration of half-maximal effect; % is set by controls: 0 for no effect and ±100 for the full control effect
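Cell-based qHTS: luciferase-tagged P. falciparum in erythrocytes (2% hematocrit, 0.05% parasitemia final) incubated with compounds for 96 hours, 37 C, 5% CO2; luciferase detection reagent then added and luminescence measured.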
NS1 function inh – influenza NS1 inhibition; Potency, µM (highest dose often 46.1 µM), for inactives: top-dose activity, positive = more growth; 270,000 tested, 0.4% active; AID 2326; calls by dose curve; note: potency is the fitted concentration of half-maximal effect; actives are rising curves; nearly all actives have a fitted effect of over 50% in size
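Recovery from NS1-induced slow growth read by OD600 in budding yeast switched to galactose assay medium (pH 6.0, -URA) at 1:100 dilution. Compound 23 nl per well; the matching strain lacking NS1 serves as control.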
Shiga inhibitor – Shiga toxin inhibition; Vero cells, Shiga toxin protein synthesis inhibition reporter; inhibition, % at 38.7 µM; 290,000 tested, 9.2% active; AID 2315; in the data active = inhibition mostly above about 28%, no sharp cut-off; inactive = mostly below about 43%; note: 0% is about no effect
The depositor's hits bear a star. Unless noted, calls come from the whole dose curve; as a rule, active = well fitted inhibition curve with a large enough effect; inconclusive = small, poorly fitted or top-dose-only effect, or another doubt; inactive = no such curve, though single readings can be large or run the other way.

For CC(=O)Nc1c(-c2ccccc2)nc2ncccn12 the results were SARS PLP yeast 0.7%, CHX counter -4.0, Pf growth 96h -12.1%, NS1 function inh -1.5% and Shiga inhibitor -11.4.
`O=C(Cc1c[nH]c2ccccc12)OCC(=O)c1ccccc1` gave SARS PLP yeast -8.5%, CHX counter 48.5*, Pf growth 48h 12.6%, NS1 function inh -18.8% and Shiga inhibitor 5.4.
Screening CCC(=O)NC(c1ccco1)c1cc(Cl)c2cccnc2c1O (stereo not drawn) returned SARS PLP yeast -6.1%, CHX counter -1.6, Pf growth 48h inconclusive, Pf growth 96h 12.5%, NS1 function inh -39.2% and Shiga inhibitor -21.7.
Cc1sc(N)nc1-c1ccc2c(c1)OCCO2 was read as SARS PLP yeast -3.0%, CHX counter 17.5*, Pf growth 48h 22.9%, Pf growth 96h inconclusive, NS1 function inh -13.3% and Shiga inhibitor 52.6*.
`O=C(NCCC(c1ccccc1)c1ccco1)c1cccs1` (stereo not drawn) gave SARS PLP yeast -19.6%, CHX counter 38.3*, Pf growth 48h inconclusive, Pf growth 96h inconclusive, NS1 function inh -38.5% and Shiga inhibitor 118.0*.
`CCOC(=O)N1CCN([N+]([O-])=NOc2cc(O/N=[N+](\[O-])N(CC)CC)c([N+](=O)[O-])cc2[N+](=O)[O-])CC1` gave CHX counter -3.0 and Shiga inhibitor -8.5.
Screening O=C(NCc1ccco1)c1cc(-c2ccccn2)nc2ccccc12 returned SARS PLP yeast 0.5%, CHX counter 1.6, Pf growth 48h -11.2%, Pf growth 96h -33.6%, NS1 function inh -0.5% and Shiga inhibitor 54.4.
Screening CC(=O)NS(=O)(=O)c1ccc(NC(=S)NC(=O)C2CCC2)cc1 returned SARS PLP yeast -6.2%, CHX counter -3.0, Pf growth 48h 0.2%, Pf growth 96h 0.0%, NS1 function inh -2.2% and Shiga inhibitor -2.9.
Screening COc1ccc2cc(-c3[nH]ncc3CN3C[C@@H]4CCC[C@H]3C4)ccc2c1 returned SARS PLP yeast -1.0%, CHX counter 32.0*, Pf growth 48h 32.3%, Pf growth 96h inconclusive, NS1 function inh -1.1% and Shiga inhibitor 27.0.
O=C(CSc1nc2c(cnn2-c2ccc(F)cc2)c(=O)[nH]1)N1CCCc2ccccc21 was read as SARS PLP yeast -0.1%, CHX counter -5.5, Pf growth 48h 27.3%, Pf growth 96h inconclusive, NS1 function inh -35.2% and Shiga inhibitor -30.6.
For CC(C)(C)C(=O)Nc1ccnc(-c2cccnc2)n1 the results were SARS PLP yeast -0.4%, CHX counter -2.2, Pf growth 48h 4.1%, Pf growth 96h 15.8%, NS1 function inh 6.5% and Shiga inhibitor -8.8.
For CCN1C(=O)CSC1=Nc1ccccc1Cl the results were SARS PLP yeast 1.0%, CHX counter -2.8, Pf growth 48h 1.5%, Pf growth 96h 4.0%, NS1 function inh -6.5% and Shiga inhibitor -1.8.
For CCOC(=O)c1ccc(Nc2ncnc3ccccc23)cc1 the results were SARS PLP yeast -8.6%, CHX counter 46.3*, Pf growth 48h 2.4%, Pf growth 96h 287.6% and Shiga inhibitor 47.6.
For Nc1ccc(SCC(=O)Nc2cccc([N+](=O)[O-])c2)cc1 the results were SARS PLP yeast -0.5%, CHX counter 37.1*, Pf growth 48h 31.2%, Pf growth 96h 126.8% and Shiga inhibitor 51.4.
CC(C)N=C(N)/N=C(\N)Nc1ccc(Cl)cc1 was read as Pf growth 48h 2.87µM* and Pf growth 96h 0.361µM*.
For CCC(=O)Nc1c(-c2ccccc2)c(=O)c2ccccc2n1C the results were SARS PLP yeast -0.3%, CHX counter 0.7, Pf growth 48h -9.0%, Pf growth 96h -4.0%, NS1 function inh -1.6% and Shiga inhibitor -5.9.
For C=CCSc1nnc(-c2nnc(SCC=C)n2CC)n1CC the results were SARS PLP yeast -4.3%, CHX counter 0.8, Pf growth 48h 10.4µM*, Pf growth 96h 11.7µM*, NS1 function inh 0.2% and Shiga inhibitor -14.8.
Screening Cn1c(=O)[nH]c2nnc(-c3ccc(Cl)c(Cl)c3)nc2c1=O returned SARS PLP yeast 0.5%, CHX counter 25.5*, Pf growth 48h inconclusive, Pf growth 96h 1.65µM*, NS1 function inh -57.4% and Shiga inhibitor 50.3*.
`Cc1c(C)c2ccc(OC(C)C(=O)N3CC[C@@]4(O)CCCC[C@H]4C3)cc2oc1=O` (stereo partly drawn) gave SARS PLP yeast -1.5%, CHX counter 2.2, Pf growth 48h 12.3%, Pf growth 96h 9.28µM*, NS1 function inh 12.1% and Shiga inhibitor 0.4.
Screening COc1ccc(C(=O)NCc2nc3ccccc3[nH]2)cc1OC returned SARS PLP yeast 3.2%, CHX counter -2.3, Pf growth 48h 21.9%, Pf growth 96h 45.9%, NS1 function inh 4.5% and Shiga inhibitor -7.8.
`Brc1c(CSc2nc3ccccc3o2)nc2ncccn12` gave SARS PLP yeast -7.1%, CHX counter 39.7*, Pf growth 48h -25.0%, Pf growth 96h inconclusive, NS1 function inh -120.6% and Shiga inhibitor 57.8.
`CCN(CC)CCC[C@H](C)Nc1ccnc2cc(Cl)ccc12` gave Pf growth 48h 0.0478µM* and Pf growth 96h 0.0426µM*.
`COC(=O)c1cc(Cn2nc(C(=O)O)c3ccccc3c2=O)oc1C` gave SARS PLP yeast 0.8%, CHX counter 2.7, Pf growth 48h 37.8%, Pf growth 96h inconclusive, NS1 function inh 7.1% and Shiga inhibitor -6.7.
Screening Nc1nc(SCc2ccccc2)[nH]c(=O)c1-c1ccccc1 returned SARS PLP yeast -1.6%, CHX counter 67.1*, Pf growth 48h 55.7%, Pf growth 96h 1.4%, NS1 function inh -5.1% and Shiga inhibitor 120.5*.
COc1cccc(CC(=O)Nc2cc(S(=O)(=O)N3CCOCC3)ccc2N2CCOCC2)c1 was read as SARS PLP yeast 1.4%, CHX counter -1.9, Pf growth 48h inconclusive, Pf growth 96h 10.4µM* and Shiga inhibitor -4.7.
For COc1ccc(C(=O)C(CN2CCOCC2)c2ccccc2)cc1 (stereo not drawn) the results were SARS PLP yeast -35.8%, CHX counter 1.9, Pf growth 96h inconclusive, NS1 function inh -201.0% and Shiga inhibitor -6.9.
COc1cc([C@@H]2c3cc4c(cc3[C@@H](O)[C@H]3COC(=O)[C@H]23)OCO4)cc(OC)c1O[Si](C)(C)C(C)(C)C was read as SARS PLP yeast -2.0%, CHX counter -4.9, Pf growth 48h 7.38µM*, Pf growth 96h 8.28µM*, NS1 function inh 3.1% and Shiga inhibitor -1.9.
`C=CCN(CC=C)C(=O)c1ccc(OC2CCN(Cc3ccccn3)CC2)cc1` gave SARS PLP yeast 0.8%, CHX counter -2.1, Pf growth 48h -4.9%, Pf growth 96h inconclusive, NS1 function inh -4.3% and Shiga inhibitor -14.4.
OC(CNC1CCCCCC1)COc1cccc2ccccc12 (stereo not drawn) was read as SARS PLP yeast 0.3%, CHX counter -4.3, Pf growth 48h 1.65µM*, Pf growth 96h 2.08µM*, NS1 function inh -2.1% and Shiga inhibitor -8.7.
